Shown are actives, neighbours in structure and some others; about 0.41% of the full set was active somewhere.
GAA glycogen – qHTS Assay for Inhibitors and Activators of Human alpha-Glucosidase Cleavage of Glycogen. AID 2100, 2009. Potency, µM (highest dose often 76.4 µM), hits mostly inhibitors. 0.38% of 300,000 active. recombinant GAA, glycogen substrate, Amplex Red glucose oxidase fluorescence. Lysosomal alpha-glucosidase (Homo sapiens), P10253;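 also: the screen sought inhibitors and activators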
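qHTS, 1536-well; enzyme 4 nM final; cpd up to 77 uM; substrate bovine liver glycogen 30 ug; 50 mM citrate/phosphate pH 5.0, 0.01% Tween-20; 37 C, 40 min; Amplex Red detection 45 min RT; Hill fit → AC50.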
GLA inh pH 4.5 – qHTS Assay for Inhibitors of Human alpha-Galactosidase at pH 4.5; Alpha-galactosidase A (Homo sapiens), P06280; purified enzyme, 4-MU-alpha-Gal fluorescence, pH 4.5; activity change, negative = inhibition, % at 105 µM; 230,000 tested, under 10 active
Target sequence (P06280 whole entry, looked up): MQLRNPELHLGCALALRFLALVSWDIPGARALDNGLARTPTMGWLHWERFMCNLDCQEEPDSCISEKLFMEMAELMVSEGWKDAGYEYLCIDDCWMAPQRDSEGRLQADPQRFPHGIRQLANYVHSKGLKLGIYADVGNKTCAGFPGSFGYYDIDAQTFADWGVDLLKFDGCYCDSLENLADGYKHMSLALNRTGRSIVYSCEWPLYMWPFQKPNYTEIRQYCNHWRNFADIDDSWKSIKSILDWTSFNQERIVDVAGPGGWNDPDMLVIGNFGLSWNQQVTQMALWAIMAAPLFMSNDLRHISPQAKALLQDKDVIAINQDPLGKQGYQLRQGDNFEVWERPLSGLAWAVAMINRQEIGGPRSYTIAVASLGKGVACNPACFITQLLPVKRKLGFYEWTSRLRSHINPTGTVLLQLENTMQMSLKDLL
GAA spleen mod – qHTS Assay for Inhibitors and Activators of Human alpha-Glucosidase From Spleen Homogenate; Lysosomal alpha-glucosidase (Homo sapiens), P10253; human spleen homogenate, 4-MU-alpha-glucoside fluorescence; Potency, µM (top dose mostly 79.9 µM), usual class: inhibitors; 0.006% of 240,000 active; AID 2112, 2009
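Compounds were titrated against alpha-glucosidase in spleen homogenate at pH 5.0, with 1 mM 4-methylumbelliferyl substrate for 40 min at 37 C. Reactions were quenched with pH 10 NaOH/glycine and fluorescence measured.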
N370S GC – qHTS Assay for Inhibitors and Activators of N370S glucocerebrosidase as a Potential Chaperone Treatment of Gaucher Disease | Lysosomal acid glucosylceramidase (Homo sapiens), P04062 | N370S GC spleen homogenate, 4MU-glucoside fluorescence | Potency, µM (top dose mostly 59.4 µM), actives largely listed as inhibitors | 0.092% of 330,000 active
aGal spleen mod – qHTS Assay for Inhibitors and Activators of Human alpha-Galactosidase From Spleen Homogenate | Alpha-galactosidase A (Homo sapiens), P06280 | human spleen homogenate, 4MU-alpha-Gal fluorescence, 40 min | Potency, µM (doses to about 80 µM), most hits filed as inhibitors | 0.008% of 240,000 active | AID 2107, 2009
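Spleen homogenate 1 ug + cpd (titration) + 4-MU-alpha-D-galactopyranoside 1 mM; 37C 40 min; 50 mM citrate/phosphate pH 5.0, 0.01% Tween-20; stop pH 10; fluorescence 365/440; AC50 via Hill.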
GAA inh – qHTS Assay for Inhibitors of Human alpha-Glucosidase as a Potential Chaperone Treatment of Pompe Disease; Lysosomal alpha-glucosidase (Homo sapiens), P10253; Potency, µM (series often up to 76.9 µM), most hits filed as inhibitors; 0.005% of 200,000 active; purified human GAA, 4-MU-alpha-glucoside fluorescence
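AC50 values come from Hill fits of compound titrations (up to 77 uM) against 4 nM human enzyme. Substrate 4-methylumbelliferyl-alpha-D-pyranoside at 400 uM, pH 5.0 citrate buffer, 20 min room temperature; fluorescence Ex 365/Em 440 after alkaline stop.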
A number is an active result; - = inactive; ? = inconclusive; . = not tested or not shown; ! = not active in a repeat; [ ] = dose if it differs, or a comment. Calls follow the shape of the dose curve; as a rule, active = well fitted curve in the direction sought with a large enough effect; inconclusive = small, poorly fitted or top-dose-only effect, or another doubt; inactive = no such curve, though single readings can be large; an effect the other way counts as inactive or inconclusive.

SMILES	GAA glycogen	GLA inh pH 4.5	GAA spleen mod	N370S GC	aGal spleen mod	GAA inh
Oc1ccc(/C=N/NP(=S)(c2ccccc2)c2ccccc2)c(O)c1O	15.8µM	-	-	.	-	?
Oc1ccc(/C=N/NP(=S)(c2ccccc2)c2ccccc2)cc1O	15.8µM	-	-	-	-	-
COc1cc2c(c(OC)c1OC)-c1ccc(OC)c(=O)cc1[C@H](NC(C)=O)CC2	.	-	-	-	-	.
CN(C)C(=O)Oc1c(Cl)cc(Cl)c2ccccc12	-	-	-	-	-	-
CCOc1cccc(CNCCc2c(C)[nH]c3ccc(OC(F)(F)F)cc23)c1O	-	.	.	8.91µM	.	.
CC(C)NC[C@@H](O)COc1cccc2[nH]ccc12	.	-	-	-	-	.
Oc1cc2c(cc1O)[C@H]1c3ccccc3CN[C@@H]1CC2	2.51µM	-	-	-	-	-[15.4 µM]
C=CCN1CCc2cccc3c2[C@H]1Cc1ccc(O)c(O)c1-3	6.31µM	.	.	-	.	.
C[C@@H]1O[C@@H](O[C@H]2CC[C@@H](O[C@H]3[C@H](O)C[C@H](c4ccc5c(c4O)C(=O)C4=C(C5=O)[C@@]5(O)C(=O)C[C@](C)(O[C@H]6CC[C@H](O[C@H]7C=CC(=O)[C@H](C)O7)[C@H](C)O6)C[C@@]5(O)C=C4)O[C@@H]3C)O[C@H]2C)C=CC1=O	.	.	-	-	-	.
C[C@H](CCC(=O)O)[C@H]1CC[C@@H]2[C@H]3[C@@H](CC[C@@]21C)[C@]1(C)CC[C@H](O)C[C@@H]1C[C@@H]3O	.	-	-	-	-	.
Oc1ccccc1/C=N/NP(=S)(c1ccccc1)c1ccccc1	-	-	-	-	-	-
CC(=O)OCC[N+](C)(C)C	9.92µM!	-	-	-	-	-[15.4 µM]
Cc1cc(C(=O)CS(=O)(=O)c2ccc(F)cc2)cc(C)c1OC(=O)N(C)C	-	-	?	-	28.2µM	-
Cc1cccc(C)c1	.	.	-	?	-	.
CC(C)NCC(O)COc1cccc2[nH]ccc12 (centres undefined)	-	-	-	-	10µM!	-[15.4 µM]
Cc1cc(=O)oc2c3c(cc(OCC(=O)N4CCC[C@H]4C(=O)O)c12)OC(C)(C)CC3	-	.	.	?	.	.
CCCN1CCc2cc(O)cc3c2C1Cc1ccc(O)c(O)c1-3 (centres undefined)	.	-	-	-	-	.
S=C=Nc1cccc2ccccc12	.	.	-	-	-	.
O=[N+]([O-])c1ccc2c3c(cccc13)CC2	.	.	-	-	-	.
Cc1[nH]c2ccc(OC(F)(F)F)cc2c1CCNCc1cccc([N+](=O)[O-])c1	-	.	.	15.8µM	.	.
c1ccc2c(c1)Nc1ccccc1S2	17.8µM	-	-	-	-	-[15.4 µM]
Nc1ccc2c3c(cccc13)CC2	25.1µM	-	-	-	-	-
Cc1[nH]c2ccc(OC(F)(F)F)cc2c1CCNCc1ccc(Cl)cc1	-	.	.	?	.	.
Cc1onc(-c2ccccc2)c1C(=O)Nc1ccc(S(=O)(=O)N2CCCC2)cc1	14.1µM	-	-	-	-	-
